# Measured values published in PubChem BioAssay (NCI).
# The panel holds about 83,000 compounds, 20% with a hit somewhere; the sample as a whole holds those more often.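 48-hour exposure, single concentration, 96-well plates; percent growth endpoint where 0 means no net growth. Active: below 10.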 Values without a mark were called inactive. Calls of active or inactive are those of the source.
# Test system: SN12C renal
# Test: NCI-60 one-dose screen, 48 h (100 = growth as untreated, 0 = no growth, -100 = all killed)
# Details: 10 µM unless noted
row,Compound,growth
1,COc1ccc2c(c1)c(-c1nc(-c3c[nH]c4ncccc34)cs1)cn2C,74.5%
2,O=C(O)c1cccc2c1Cc1cc([N+](=O)[O-])ccc1-2,103%
3,CCOc1ccc(NC(=O)c2ccccc2-c2ccccc2C(=O)O)cc1,100%
4,O=c1c2sc3ncc(Br)cc3c2ncn1-c1cccc(Cl)c1,64.5%

# Test system: UO-31 renal
# Test: as above
# Details: 10 µM unless noted
row,Compound,growth
1,Cn1c(/C(C#N)=C/c2ccc3ccccc3c2)cc2ccccc21,57.5%
2,Cn1cc(-c2nc(-c3c[nH]c4ncccc34)cs2)c2cc(F)ccc21,29.4%
3,CC(=O)N1N=C(c2ccc(C)cc2)CC1c1ccc(Oc2ccc(Br)cc2)cc1 (stereo not given),39.2%
4,NC1=NN=C2N(N)C(=O)c3cnn(-c4ccccc4)c3N2c2nc(-c3ccccc3)cc(-c3ccccc3)c21,78.3%
5,Fc1ccc2nc(-c3cc(-c4ccc5c(c4)OCO5)n[nH]3)[nH]c2c1,73.4%
6,CN(C)c1ccc(-c2ccc(-c3ccc(C(=N)N)c(F)c3)s2)cc1,-92.6% (active)
7,Cc1c(C)c2c(c(C)c1NC(=O)CCCCCCC(=O)O)CCC(C)(CCCC(C)CCCC(C)CCCC(C)C)O2 (stereo not given),75.7%
8,Cc1cc(C)nc(NC(N)=NCCc2ccccc2)n1,69.2%
9,C=C(C)[C@@H]1CC[C@]2(C(=O)O)CC[C@]3(C)[C@H](CC[C@@H]4[C@@]5(C)C/C(=C/c6ccc(OC)cc6)C(=O)C(C)(C)[C@@H]5CC[C@]43C)[C@@H]12,12.6%
10,COc1ccc2[nH]cc(-c3nc(-c4c[nH]c5ncccc45)cs3)c2c1,15.1%
11,CCc1ccc(-c2ccc(Nc3ccccc3)nn2)cc1S(N)(=O)=O,101%
12,Cn1cccc1/C=C1/SC(=S)N(CCc2ccc(O)cc2)C1=O,53.7%
13,CN1CCN(CCOc2ccc(-c3cnc4c(-c5ccccc5F)cnn4c3)cc2)CC1,39.1%
14,O=c1c(CNc2ccc(S(=O)(=O)Nc3ncccn3)cc2)coc2ccccc12,74.9%
15,Cc1ccc(-c2nc([P+](c3ccccc3)(c3ccccc3)c3ccccc3)c(N3CCOCC3)o2)cc1,12%
16,O=C1OC(c2ccc(Cl)c(Cl)c2)=C/C1=C/c1cccc([N+](=O)[O-])c1,68%
17,COc1ccccc1-n1cnc(N)c1C(=O)c1cc(OC)c(OC)c(OC)c1,55.2%
18,COc1ccc2c(c1)C/C(=C\c1cc(-c3ccc4c(c3)OCO4)n[nH]1)C2=O,75.1%

row,Compound,growth
1,CN(C)CCCC1(c2ccc(F)cc2)OCc2cc(-c3ccc(C(F)(F)F)nc3)ccc21 (stereo not given),55.5%
2,O=c1c(CNc2ccc(S(=O)(=O)Nc3nccs3)cc2)coc2ccccc12,82.2%
3,Cc1ccc2c(c1)c(-c1nc(-c3c[nH]c4ncccc34)cs1)cn2C,86.2%
4,CC1(C)C(=O)/C(=C\c2ccco2)C[C@]2(C)[C@H]3CC[C@@H]4[C@@H](C(=O)/C=C/c5ccco5)CC[C@@]4(C)[C@]3(C)CC[C@@H]12,58.9%
5,Cc1ccc(-c2nc([P+](c3ccccc3)(c3ccccc3)c3ccccc3)c(N3C[C@H]4C[C@H](C3)c3cccc(=O)n3C4)o2)cc1,83.6%
6,C=C(C)[C@@H]1CC[C@]2(CN)CC[C@]3(C)[C@H](CC[C@@H]4[C@@]5(C)CCC(=O)NC(C)(C)[C@@H]5CC[C@]43C)[C@@H]12,58.9%
7,Nc1c(Cl)cc(N=Nc2ccccc2)cc1Cl,62.2%
8,CC(=O)O[C@H]1CC[C@]2(C)[C@H]3C(=O)C=C4[C@@H]5C[C@](C)(C(=O)N6CCCNCC6)CC[C@]5(C)CC[C@@]4(C)[C@]3(C)CC[C@H]2C1(C)C,-85.5% (active)
9,O=C(N/N=C\c1ccccc1O)C1CC1,71%
10,COc1ccc(OCC(CO)N2CCN(c3ccccc3)CC2)cc1 (stereo not given),86.4%
11,Cn1cc(-c2nc(-c3c[nH]c4ncccc34)cs2)c2ccccc21,62.4%
12,CC1(C)CC[C@]2(C(=O)Nc3ccccn3)CC[C@]3(C)C(=CC[C@@H]4[C@@]5(C)C/C(=C/c6ccncc6)C(=O)C(C)(C)[C@@H]5CC[C@]43C)[C@@H]2C1,36.9%
13,C=C(C)[C@@H]1CC[C@]2(C(=O)O)CC[C@]3(C)[C@H](CC[C@@H]4[C@@]5(C)C/C(=C/c6cccc(I)c6)C(=O)C(C)(C)[C@@H]5CC[C@]43C)[C@@H]12,23.6%
14,Oc1cccc2oc(=S)[nH]c12,72.9%
15,CC(=O)O[C@H]1CC[C@@]2(C)C(=CC[C@@H]3[C@@H]2CC[C@]2(C)C(=O)N(O)C(=O)C[C@@H]32)C1,97.4%
16,O=C(O)c1cccc2c1Cc1cc([N+](=O)[O-])ccc1-2,103%
17,CCOc1ccc(NC(=O)c2ccccc2-c2ccccc2C(=O)O)cc1,88.7%
18,O=c1c2sc3ncc(Br)cc3c2ncn1-c1cccc(Cl)c1,52.1%
